From the supplement of paper PMC6555819

Tested on: PPARg:RXRa (NR concentration 180 nM, RXRa partner concentration 90 nM)
Assay: PBM binding z-score (relative to random genomic background probes); higher = stronger binding; sequences stand for … in GC…GCGATTGACAGCGTAGAATGAAGG
Outline: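 Each nuclear receptor dimer, without ligand, was incubated for 1 h on custom Agilent 4×180K protein-binding microarrays. Binding was detected with antibodies against each partner (one per run), and scanned fluorescence was regression-normalized. The binding z-scores are referenced to random human genomic background probes.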

| Sequence | PBM binding z-score |
| --- | --- |
| CTCCAAAGGTCGTGCTCAGGTGAGTATACCAAAC | 3.62 |
| TAGCCAAGGTCATGGGCCAGTATACCACGCGAAC | 5.96 |
| CGAACTACGTCAGAACAGGACAGTGAAGGATGAT | 0.632 |
| ATATGTTGGTTATCGGGTCATTCAGTTTGCGCAT | 1.7 |
| ACAGACAGGTTATGAAGGTAACTCAGGCTATCAT | 0.876 |
| CCGACTGGGGCAGAAAGGATACCATACCATCCGG | 0.937 |
| TCACGGAGGACACGAAAGGTCAGAGCTCGACATC | 1.48 |
| TGTCAAAGTTCAAAGGCAACGTAAGTATCCACAC | 8 |
| CCTCGCAGGCCAATCTGGGTCACTCAAGGCTTGA | 1.74 |
| GCGACTGGGGCATCAGCAGGTTACCATTACTTAA | 0.716 |
| TAGCCTAGGTCATGGGCCAGTATCCCACGCGAAC | 3.88 |
| TCATATAGGTAAAAGGTGAAATTCGGTGTGGTAA | 8.93 |
| CCTATTAGATGACCATAAGGGCAACCGAAGCTCG | 0.753 |
| AGAACGAGGGCACGCTGAGTTGGTAGCAGAGTAG | 1.62 |
| AGCACGAGGGCAATGAGTTGATAGCACGGGTGGC | 0.928 |
| CCGACTGGGGCATAAAGTTACCATAAGCCAGCCC | 0.855 |
| CGAACTAGGTCATCCAGGACAGTAAATACATTGA | 7.87 |
| ATCTCTAGGTGAAGATAGTTCAGTGAATGCAAAT | 1.75 |
| ACTATTAGTTGACTTGGGGCAACCGATACGACGC | 0.902 |
| TAGCTTAGGTCATTGGGCCAGTATAGTACGCATC | 2.96 |

| Sequence | PBM binding z-score |
| --- | --- |
| AGAATGCGGTTATTAAGATCAGGGAATTGCGGTC | 0.0333 |
| TCTTGTAGATAAGCAGGTTAAGAAAGCTGGCCAA | -0.481 |
| GCATATAGGTAATACAAGGTGAAAGTTCGATTGT | 3.47 |
| GATACAGGGTCAAGGCCAGACTACGCGTATTGAT | 6.16 |
| TCGGCTAGGTCAGTTGGTCAGCTAACGAGCTGCC | 0.0282 |
| AGTAAAAGTTCAGGACGAGGTAACGTAAAGCACG | 1.81 |
| AGAACGAGGGCAATGAGTTGATAACACGGGTGGC | 1.84 |
| TGAATGAGGTTATAAGCTCAGGGAACGTTGCAAA | 0.877 |
| TCTATTAGTTGATTAGGGCATCCGAAACAGCGGA | 0.185 |
| ATATGTAGGTTAAGGGTAATTCAGGTTGGTTCGC | 8.65 |
| CAAACTAGGTCACAGAGGTCAAATTCCGTGCGTA | 10.5 |
| CGAACGAGGGCATGAGTGGATAGCAAATGCCGAT | 1.27 |
| CCGAGTAGGTTATGGGGCATTCCGGCAACGGTGA | 3.05 |
| CGTCCCAGGTCATAGGAGGTCAGTGAAGACAGAT | 3.87 |
| TTACCAAGTTGAAGGTCGTTGATCCCTCTGTAGA | 0.598 |
| GCACCAAGGTGAATAGGTCGTTGATGAGTAGGCG | 1.17 |
| ATCGAAAGGTCGTGAGGTGAGTAGACAGAAAGGC | 3.83 |
| CGAACTAGGTGATCCAGGACAGTGAATACATTGA | 2.3 |
| TCTTGTAGATTAACAGGAGGTTAAGAAAGATCGA | 0.145 |
| AGAATGAGGTTATTAATATCAGGGAATTGCGGTC | 1.54 |
